A short description of assay [1]: AP1 Signaling Pathway (AID 357).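 Further: ME-180 reporter cells stimulated with EGF at its EC50 level; on the % scale 0 is the no-effect control and ±100 the full control effect.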 The method, boiled down:
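A ratiometric CCF4 readout (405 nm excitation; 460 and 530 nm emission) quantified AP-1-driven beta-lactamase in ME-180 cells after 5 h with compound and EC50 EGF; AC50 values were derived for activators and inhibitors.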

Assay [2] is described as follows: Cell Viability - BJ (AID 421; calls by dose curve;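 further: potency means the concentration at half of the fitted maximal effect; cells exposed to compound for 40 hours at 37 °C before readout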). The settings on record: BJ fibroblast viability, qHTS. An outline of the steps: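 Quantitative HTS: ATP depletion in BJ cells after 40 hr compound exposure in complete culture medium, detected with CellTiter-Glo; AC50 from standard Hill fits.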
In general terms: In qHTS, concentration-response curves come from the screen itself.

The nature of assay [3]: Cell Viability - Jurkat (AID 426;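 active means dose-dependent loss of cell ATP signal giving a full or clear fitted curve, ranked by lower potency value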; further: potency means the concentration at half of the fitted maximal effect). As to conditions: qHTS. The method, boiled down:
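Luminescent ATP read-out (CellTiter-Glo, 20 min at room temperature) after 40 hr compound exposure at 37 °C of Jurkat E6-1 cells, 5000/well. Decreased ATP taken as cytotoxicity; AC50 from standard Hill equation.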

Assay [4] in a line: Cell Viability - Hek293 (AID 427;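 active means compounds whose dose-response curve shows a full or clear partial loss of cell viability, called from curve shape rather than a numeric limit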;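 further: potency means the concentration at half of the fitted maximal effect; cells exposed to compound for 40 hours at 37 °C before reading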). As to conditions: qHTS. An outline of the steps: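 AC50 values derive from Hill-modelled concentration-response of ATP-based luminescence, normalized between DMSO-only and 100 uM tamoxifen controls. Cells were exposed in complete culture medium for 40 hr at 37 °C before detection.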
A short description of assay [5]: Cell Viability - HepG2 (AID 433; calls by dose curve;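 further: potency means the concentration at half of the fitted maximal effect; potency for ATP loss meaning cytotoxicity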). As to conditions: qHTS. An outline of the steps:
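HepG2 cells, 1500 per well, treated 40 hr at 37 °C in complete medium; viability from intracellular ATP by CellTiter-Glo luminescence. Normalized to DMSO and 100 uM tamoxifen; AC50 from Hill fit of qHTS concentration-response.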

Assay [6] is described as follows: Cell Viability - MRC5 (AID 434; calls by dose curve;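 further: potency means the concentration at half of the fitted maximal effect; potency reflects cytotoxicity seen as loss of intracellular ATP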). The settings on record: MRC5 lung fibroblast viability, qHTS. An outline of the steps: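 ATP luminescence read-out (CellTiter-Glo, 20 min RT) after 40 hr, 37 °C compound exposure of 1500 MRC5 cells/well. Data normalized to DMSO (basal) and 100 uM tamoxifen (100% inhibition); AC50 from standard Hill equation.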
Assay [7] in a line: Cell Viability - SK-N-SH (AID 435; calls by dose curve;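 further: potency means the concentration at half of the fitted maximal effect; compound exposure lasted 40 h at 37 °C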). As to conditions: SK-N-SH neuroblastoma cell viability qHTS. The method, boiled down: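 SK-N-SH neuroblastoma cells (1500/well) treated 40 h at 37 °C in complete medium; viability read as cellular ATP by CellTiter-Glo luminescence. Normalized to DMSO and 100 uM tamoxifen; AC50 from Hill fits of qHTS concentration-response.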
Assay [8] can be described thus: NFAT Signaling Pathway (AID 444).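 Further: carbachol stimulus at about its EC50 of 1 µM final; on the % scale 0 is the no-effect control and ±100 the full control effect.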 As to conditions: Jurkat NFAT-bla M1, carbachol, beta-lactamase ratio, 5 h. An outline of the steps: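 Jurkat cells with NFAT-driven β-lactamase reporter and co-expressed M1 receptor, stimulated with carbachol (final 1 uM, ~EC50), compound titration, 5 h at 37 °C. CCF4 loaded 1 h at RT; 460/530 nm ratio gave %activity and AC50.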

The nature of assay [9]: Stat Signaling Pathway (AID 446).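 Further: ME-180 cervical cancer cells given 40 pM IL-6 alongside compound; SIE-controlled beta-lactamase reporter measured as 460/530 nm FRET emission ratio; on the % scale 0 is the no-effect control and ±100 the full control effect.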 The method, boiled down: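 Overnight-plated ME-180 cells bearing a STAT Inducible Element beta-lactamase reporter; 5 h co-exposure to compound and 40 pM IL-6; values normalized to 300 pM IL-6 and 125 nM JAK inhibitor controls.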
In assay [10] the target is Glucocorticoid receptor (Homo sapiens) (UniProt P04150). The assay can be described thus: GR-GFP Redistribution (AID 450;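 active means compounds whose dose series gives a full or clear partial fitted curve of increased nuclear translocation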; further: potency means the concentration at half of the fitted maximal effect). As to conditions: U2OS GR-GFP nuclear translocation, laser cytometry, 2 h.
Assay [11] shares this target. The assay can be described thus: GR-EFC Redistribution (AID 451; calls by dose curve; further: potency means the concentration at half of the fitted maximal effect). As to conditions: CHO-K1 GR-EFC translocation, beta-gal luminescence, 2 h. An outline of the steps:
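CHO-K1 cells expressing nuclear EA and GR-ED fragments of b-gal; compounds titrated up to 46 uM final, 2 h at 37 C. GR nuclear translocation read as complemented b-gal luminescence after 1 h RT detection.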

Assay [12] has as its target Mitogen-activated protein kinase 10 (Mus musculus) (UniProt Q61831). The assay can be described thus: JNK3 AlphaScreen Assay (AID 530).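 Further: kinase came from lysate of stimulated human HepG2 cells; signal reports phosphorylation of biotinylated GST-cJun 1-79 at Ser73 with 10 µM ATP; on the % scale 0 is the no-effect control and ±100 the full control effect.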 An outline of the steps: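 HepG2 lysate (IL-1b/TNFa pre-activated) + biotin-GST-cJun 1-79 + anti-pSer73 cJun; cpd titration, 15 min RT; ATP 10 uM start; Tris pH 7.6, MgCl2, DTT, vanadate; beads in EDTA buffer; AlphaScreen.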
In general terms: Bead proximity is the source of the signal in Alpha formats.

Assay [13] in a line: Cell Viability - N2a (AID 540; active means well fitted curve in the direction sought with a large enough effect; an effect the other way counts as inactive or inconclusive;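 further: plate controls were DMSO alone for no effect and tamoxifen control for full effect; nearly all actives have a fitted effect of over 45% in size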). As to conditions: N2a mouse neuroblastoma cell viability; activity change, negative = cytotoxicity: at 92.2 µM (top of the series). The method, boiled down:
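N2a mouse neuroblastoma, 1500 cells/well, 5 hr settle; compound 40 hr, 37 °C; CellTiter-Glo 20 min RT; luminescence; Hill-fit AC50.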

The nature of assay [14]: Cell Viability - NIH 3T3 (AID 541; active means well fitted curve in the direction sought with a large enough effect; an effect the other way counts as inactive or inconclusive;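 further: plate controls were DMSO alone for no effect and tamoxifen positive control for full effect; nearly all actives have a fitted effect of over 25% in size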). The settings on record: NIH 3T3 cell viability, qHTS; activity change, negative = cytotoxicity: at 92.2 µM (top of the series). The method, boiled down: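 qHTS format; 40 hr compound exposure, 37 °C; CellTiter-Glo luminescence (cellular ATP) read-out after 20 min at RT. Decrease in ATP = cytotoxicity; AC50 from standard Hill fit.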
Assay [15] in a line: Cell Viability - HUV-EC-C (AID 542; active means well fitted curve in the direction sought with a large enough effect; an effect the other way counts as inactive or inconclusive; further: on the % scale 0 is the no-effect control and ±100 the full control effect; nearly all actives have a fitted effect of over 35% in size). The method, boiled down: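 Luminescent ATP read-out (CellTiter-Glo, 20 min room temperature) after 40 hr compound treatment of HUV-EC-C cells at 37 °C. Concentration-response data fitted with the standard Hill equation to give AC50; tamoxifen and doxorubicin served as positive controls.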
A short description of assay [16]: Cell Viability - SH-SY5Y (AID 544; active means well fitted curve in the direction sought with a large enough effect; an effect the other way counts as inactive or inconclusive;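 further: 0% = DMSO alone and -100% = 100 µM tamoxifen; nearly all actives have a fitted effect of over 55% in size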). As to conditions: SH-SY5Y neuroblastoma cell viability; viability change, negative = cytotoxic: at 92.2 µM (top of the series). The method, boiled down:
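SH-SY5Y, 1500 cells/well, 5 hr pre-incubation 37 °C; cpd 40 hr 37 °C; CellTiter-Glo 20 min RT; luminescence (ATP) read. qHTS concentration-response, Hill fit → AC50. Tamoxifen, doxorubicin as positive controls.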

Assay [17] in a line: Cell Viability - Mesenchymal (AID 546; active means well fitted curve in the direction sought with a large enough effect; an effect the other way counts as inactive or inconclusive;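 further: cells exposed to compound for 40 hours before reading; 0% = DMSO only and -100% = 100 µM tamoxifen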). An outline of the steps: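 Human renal mesenchymal cells (glomerulus-derived), 1000 cells/well, 5 hr 37 °C pre-incubation; compound 40 hr, 37 °C; CellTiter-Glo, 20 min RT; luminescence; AC50 via Hill equation.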
In assay [18] the target is 3',5'-cyclic-AMP phosphodiesterase 4B (Homo sapiens) (UniProt Q07343). The assay can be described thus: qHTS Assay for Inhibitors of PDE-IV (AID 607; active means well fitted activation curve with a large enough effect in the main read-out, with a control signal flat, not every such curve was filed as active; further: % of control where 0% means no effect). The method, boiled down:
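Live HEK293 cells with a modified cyclic nucleotide-gated (CNG) channel report intracellular cAMP via membrane-potential dye fluorescence (ex 535/em 590 nm). Endogenous PDE-IV was targeted. Compounds were tested at up to 22.9 uM final; RO 20-1724 100 uM served as control.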

Assay [19] concerns the target Cytochrome P450 1A2 (Homo sapiens) (UniProt P05177). As to the kind of experiment: p450-cyp1a2 (AID 410; calls by dose curve; further: potency means the concentration at half of the fitted maximal effect;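 on activity change, negative = inhibition: -100% = full effect of reference inhibitor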). The method, boiled down:
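20nM CYP1A2, 100uM Luciferin-ME (=Km), 100mM KPO4; cpd 10 min RT; +NADPH regen, 60 min RT; stop/detect 20 min; luminescence. Normalized to furafylline 57 uM = full inhibition.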

“And” between values parts separate entries of the source, which are not always exact repeats. Equal entries are not always repeated. Unmarked numbers belong to inactive results. Results filed as inconclusive are left out. The source made the active and inactive calls. Unless noted, the call rests on the fitted dose curve; in most records, active means well fitted curve in either direction with a large enough effect (not every such curve was filed as active); inconclusive means small, poorly fitted or top-dose-only effect, or another doubt; inactive means flat fitted curve, though single readings scatter.

Chain of 3',5'-cyclic-AMP phosphodiesterase 4B (Homo sapiens) (Q07343 whole entry, looked up): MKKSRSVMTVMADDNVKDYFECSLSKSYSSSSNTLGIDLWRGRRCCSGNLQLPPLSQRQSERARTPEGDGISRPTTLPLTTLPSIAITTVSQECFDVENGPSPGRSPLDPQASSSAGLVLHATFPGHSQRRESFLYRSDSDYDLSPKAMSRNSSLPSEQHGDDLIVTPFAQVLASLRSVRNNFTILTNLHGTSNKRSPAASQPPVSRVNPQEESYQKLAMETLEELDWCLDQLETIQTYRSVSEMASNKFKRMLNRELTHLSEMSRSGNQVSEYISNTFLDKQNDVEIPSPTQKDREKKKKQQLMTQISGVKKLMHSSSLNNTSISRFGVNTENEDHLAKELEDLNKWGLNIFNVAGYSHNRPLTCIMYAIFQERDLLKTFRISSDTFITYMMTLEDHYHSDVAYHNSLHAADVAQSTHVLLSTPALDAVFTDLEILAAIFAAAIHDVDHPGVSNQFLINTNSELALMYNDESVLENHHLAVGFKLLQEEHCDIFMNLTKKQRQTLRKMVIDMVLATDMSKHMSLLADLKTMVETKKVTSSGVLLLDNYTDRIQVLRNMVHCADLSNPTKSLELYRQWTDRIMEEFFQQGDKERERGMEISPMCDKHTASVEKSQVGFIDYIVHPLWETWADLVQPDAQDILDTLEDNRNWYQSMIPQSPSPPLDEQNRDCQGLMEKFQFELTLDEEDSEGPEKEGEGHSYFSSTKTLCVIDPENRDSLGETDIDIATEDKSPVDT
Chain of Glucocorticoid receptor (Homo sapiens) (P04150 whole entry, looked up): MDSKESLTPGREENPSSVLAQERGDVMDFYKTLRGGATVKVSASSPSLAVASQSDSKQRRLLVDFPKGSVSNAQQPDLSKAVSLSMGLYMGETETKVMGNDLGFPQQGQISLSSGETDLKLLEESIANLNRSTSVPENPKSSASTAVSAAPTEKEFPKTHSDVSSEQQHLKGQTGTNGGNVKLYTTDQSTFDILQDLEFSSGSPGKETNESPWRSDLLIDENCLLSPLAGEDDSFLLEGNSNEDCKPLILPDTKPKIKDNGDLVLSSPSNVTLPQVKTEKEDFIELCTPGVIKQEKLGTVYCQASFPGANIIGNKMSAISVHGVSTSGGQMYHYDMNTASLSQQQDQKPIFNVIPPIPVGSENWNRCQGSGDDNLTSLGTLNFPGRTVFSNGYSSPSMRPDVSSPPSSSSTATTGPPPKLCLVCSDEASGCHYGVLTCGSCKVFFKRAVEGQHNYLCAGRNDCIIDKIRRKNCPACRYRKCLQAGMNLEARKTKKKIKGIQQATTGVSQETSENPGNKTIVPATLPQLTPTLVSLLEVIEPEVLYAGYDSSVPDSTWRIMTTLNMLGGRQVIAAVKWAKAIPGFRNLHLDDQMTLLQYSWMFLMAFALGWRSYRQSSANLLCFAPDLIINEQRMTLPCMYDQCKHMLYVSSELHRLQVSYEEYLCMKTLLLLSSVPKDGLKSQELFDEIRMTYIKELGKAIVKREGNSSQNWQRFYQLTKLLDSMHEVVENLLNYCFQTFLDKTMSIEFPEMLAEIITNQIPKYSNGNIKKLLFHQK
Chain of Cytochrome P450 1A2 (Homo sapiens) (P05177 whole entry, looked up): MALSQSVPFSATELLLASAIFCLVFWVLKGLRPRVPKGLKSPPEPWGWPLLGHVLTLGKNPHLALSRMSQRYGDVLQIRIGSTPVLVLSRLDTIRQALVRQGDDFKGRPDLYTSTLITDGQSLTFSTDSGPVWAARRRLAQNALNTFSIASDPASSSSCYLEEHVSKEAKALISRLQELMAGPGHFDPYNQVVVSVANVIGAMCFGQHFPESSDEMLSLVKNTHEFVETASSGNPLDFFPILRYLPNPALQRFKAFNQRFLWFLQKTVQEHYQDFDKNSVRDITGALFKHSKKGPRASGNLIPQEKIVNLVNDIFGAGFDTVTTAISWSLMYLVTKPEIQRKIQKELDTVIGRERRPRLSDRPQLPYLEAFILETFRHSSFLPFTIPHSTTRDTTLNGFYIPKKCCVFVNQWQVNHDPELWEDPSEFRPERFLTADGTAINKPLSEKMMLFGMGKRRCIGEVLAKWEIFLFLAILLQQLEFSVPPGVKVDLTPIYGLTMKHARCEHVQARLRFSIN

On to `NS(=O)(=O)c1cc2c(cc1Cl)NCNS2(=O)=O`, for which the compound was called inactive in assay [1], in [9], in assay [12], in assay [15] and in assay [17]. Further, the Potency in assay [2], in assay [3], in assay [4], in [5], in assay [6] and in [7] was more than 92 µM throughout. The Potency in [10] is > 46 µM and > 20.6 µM; in assay [11], > 46 µM and > 20.6 µM. The activity change, negative = inhibition was 3.92% and 9.7% in assay [8] (at 17.2 µM (top of the series)); 0.292% in assay [8] (at 38 µM (top of the series)). The activity change, negative = cytotoxicity in assay [13] was -6.72%. Moreover, the Potency result in [14], in assay [16] and in assay [18] was “inactive” each time.
`CCOC(=O)c1ncn2c1CN(C)C(=O)c1cc(F)ccc1-2`: in [1], the compound was classed as inactive. For the same compound, the Potency in assay [19] is 1.58 µM (active). Further, the activity change, negative = inhibition in assay [8] (at 38 µM (top of the series)) was -1.55%. The Potency entry in assay [18] was “inactive”.
With `Nc1c2c(nc3ccccc13)CCCC2`, the outcome in [1], in assay [9], in assay [12], in [15] and in assay [17] was inactive. In addition, the Potency is 3.16 µM (active) and 794 nM (active) and 501 nM (active) in assay [19]; more than 92 µM in assay [2]; more than 92 µM in [4]; more than 92 µM in assay [5]; more than 92 µM in assay [6]; more than 92 µM in assay [7]. Also, the activity change, negative = cytotoxicity in [13] is -21.2%. Further, the Potency result in [14] and in assay [16] was “inactive” each time.
Regarding `Cc1cc(C(C)(C)C)cc(C)c1CC1=NCCN1`, the outcome in assay [1], in assay [9] and in [12] was inactive. The Potency entry in assay [19] and in assay [18] was “inactive” in each case. The Potency is > 46 µM and > 20.6 µM in [10]; > 46 µM and > 20.6 µM in assay [11].
For `CN1CCC(=C2c3ccccc3C=Cc3ccccc32)CC1`, the call in assay [1], in [9] and in assay [12] was inactive. Besides, the Potency result in [19] was “inactive”. Besides, the activity change, negative = inhibition in assay [8] (at 17.2 µM (top of the series)) was -67.8% (active). Besides, the Potency was > 46 µM and > 20.6 µM in assay [10]; > 46 µM and > 20.6 µM in assay [11].
For the compound `O=C1N(c2ccccc2)c2ccccc2C1(Cc1ccncc1)Cc1ccncc1`, the result in assay [1], in assay [9] and in [12] was inactive. The Potency in assay [19] was 15.8 µM (active); in [10] it was more than 46 µM; in [11], more than 46 µM. The activity change, negative = inhibition in assay [8] (at 38 µM (top of the series)) was -6.55%. The Potency entry in assay [18] is “inactive”.
`O=C(Nc1ccc([N+](=O)[O-])cc1Cl)c1cc(Cl)ccc1O`: the outcome in [1] and in [12] was inactive. Also, the Potency in assay [19] is 3.98 µM (active) and 1.26 µM (active); in [10], > 46 µM and > 20.6 µM; in [11], > 46 µM and > 20.6 µM. Further, the activity change, negative = inhibition in assay [8] (at 17.2 µM (top of the series)) is -101% (active); in assay [8] (at 38 µM (top of the series)) it was -89.8% (active).

For the origin of these results see PubChem BioAssay (NCATS).
